# Test results taken from PubChem BioAssay AID588819 (The Scripps Research Institute Molecular Screening Center, 2011).
# About 320 (0.089%) of roughly 360,000 compounds were called active. Cut-off read from the data, not from the text of the source: active = activation above about 19% (passing the limit was not always enough); inactive = the rest. What follows is part of a selection rich in actives, with near analogues and random picks from the rest.
# Target: Muscarinic acetylcholine receptor M1 (Homo sapiens) (UniProt P11229)
# Sequence (P11229 whole entry, looked up): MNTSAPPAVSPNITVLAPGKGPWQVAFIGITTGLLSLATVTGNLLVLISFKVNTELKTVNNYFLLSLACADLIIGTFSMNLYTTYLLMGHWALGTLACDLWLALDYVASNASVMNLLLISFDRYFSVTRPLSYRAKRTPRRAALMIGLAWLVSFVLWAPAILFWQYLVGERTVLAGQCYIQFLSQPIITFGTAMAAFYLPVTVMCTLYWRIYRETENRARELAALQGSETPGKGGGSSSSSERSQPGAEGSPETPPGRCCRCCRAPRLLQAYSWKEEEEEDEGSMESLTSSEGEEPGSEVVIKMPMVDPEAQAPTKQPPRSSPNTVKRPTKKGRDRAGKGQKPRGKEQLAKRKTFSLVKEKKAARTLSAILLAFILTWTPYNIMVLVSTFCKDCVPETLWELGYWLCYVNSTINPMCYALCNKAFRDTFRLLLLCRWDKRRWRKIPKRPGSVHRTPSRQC
# Experiment: human M1 muscarinic receptor positive allosteric modulators, primary screen, CHO-K1 cells, Fluo-8 calcium fluorescence, 1536-well (AID 588819)
# Conditions: CHO-K1 hM1, Fluo-8 calcium fluorescence, ACh EC20; at 3 µM; hits give high values; 0% = ACh EC20, 100% = maximal ACh
row,SMILES,activation
1,Cc1ccc(-c2cc(C(=O)N/N=C/C=C/c3ccco3)c3ccccc3n2)cc1C,21.5% (active)
2,CCOC(=O)c1sc(/N=C/C2=C(O)CC(C)(C)CC2=O)c(C(=O)OCC)c1C,2.16% (inactive)
3,COc1ccc(NC(=O)CN(C)C(=O)CC2CCCCC2)cc1,15.3% (inactive)
4,COCCn1c(SCC(=O)Nc2ccc3c(c2)CCC3)nc2ccccc2c1=O,5.21% (inactive)
5,O=C1N[C@@H](Cc2ccccc2)C(=O)N2[C@H]1C[C@]1(Br)c3ccccc3N(S(=O)(=O)c3ccccc3)[C@H]21,7.1% (inactive)
6,CCn1c(-c2cccnc2Cl)nc2cc(C)c(C)cc21,2.37% (inactive)
7,CCCC(=O)N1CCN(c2nnc(-c3ccc(C)cc3)c3ccccc23)CC1,-14.5% (inactive)
8,O=C(/C=C/c1ccccc1)Nc1nnc(SCC(=O)c2ccc3ccccc3c2)s1,1.55% (inactive)
9,Nc1nnnn1/N=C/c1cccs1,1.93% (inactive)
10,COC(=O)c1ccc2nc(-c3ccc(OC)c(OC)c3)c(Cc3ccccc3)n2c1,2.75% (inactive)
11,CCn1c(O)c(N=NC2=NC(=O)CS2)c2cc(C)ccc21,-1.89% (inactive)
12,COc1ccc(CCNC(=O)CN(C)S(=O)(=O)c2ccc3nc(C)sc3c2)cc1OC,8.1% (inactive)
13,CSc1ccc(S(=O)(=O)NCC(=O)OCC(=O)NC2(C#N)CCCCC2)cc1[N+](=O)[O-],3.7% (inactive)
14,CC(C)c1nnc(NC(=O)C2CCCN2S(=O)(=O)c2ccc(Cl)cc2)s1 (stereo not given),10.2% (inactive)
15,COCC(=O)Nc1cc(C(=O)OC)cc(C(=O)OC)c1,7.56% (inactive)
16,O=C(C1CCN(C2CCN(Cc3ccc4cc(F)ccc4n3)CC2)CC1)N1CCCC1,8.71% (inactive)
17,O=C(NCc1ccccc1)C1=C[C@@H](c2ccccc2)C[C@@H](OCCCCO)O1,19.5% (inactive)
18,O=C(NCC(O)c1nc2ccccc2[nH]1)c1ccc(Br)cc1 (stereo not given),-1% (inactive)
19,CCC1(CC)NC(=O)N(CC(=O)OCC(=O)NC(=O)c2ccccc2)C1=O,5.54% (inactive)
20,CC(=O)NC(Cc1ccc(F)c(F)c1)C(=O)NC1CCN(c2nnnn2-c2ccccc2)CC1 (stereo not given),1.64% (inactive)
21,CCC(=O)N1CCCC1(C)C(=O)Nc1ccc2c(c1)CCN2C(C)=O (stereo not given),8.84% (inactive)
22,CCc1ccc(NC(=O)CC2C(=O)NCCN2C(=S)Nc2ccccc2)cc1 (stereo not given),7.43% (inactive)
23,COc1ccc(C)cc1NC(=O)CN(C)S(=O)(=O)c1ccc2c(c1)n(C)c(=O)c(=O)n2C,11.7% (inactive)
24,Cc1ccccc1CSCCNC(=O)c1ccc(Cl)c(S(=O)(=O)N2CCOCC2)c1,-5.71% (inactive)
25,Cc1cccc2c1N(CCOc1ccccc1)C(=O)C2=O,8.27% (inactive)
